From PubChem BioAssay (NCATS)
Records with an inconclusive call do not appear. Active and inactive are the calls of the source. The call rests on the fitted dose curve; in most records, active means well fitted curve in the direction sought with a large enough effect; inconclusive means small, poorly fitted or top-dose-only effect, or another doubt; inactive means no such curve, though single readings can be large; an effect the other way counts as inactive or inconclusive.

Columns and labels:
[1] = biological target: ATP-dependent 6-phosphofructokinase (Trypanosoma brucei brucei) (UniProt O15648); assay: qHTS Assay to Find Inhibitors of T. brucei phosphofructokinase: hit validation (AID 492961);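 further: luminescence reports ADP formed as PFK phosphorylates fructose-6-phosphate with ATP; on the % scale 0 is the no-effect control and ±100 the full control effect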
ATP-dependent 6-phosphofructokinase (Trypanosoma brucei brucei), sequence (O15648 whole entry, looked up): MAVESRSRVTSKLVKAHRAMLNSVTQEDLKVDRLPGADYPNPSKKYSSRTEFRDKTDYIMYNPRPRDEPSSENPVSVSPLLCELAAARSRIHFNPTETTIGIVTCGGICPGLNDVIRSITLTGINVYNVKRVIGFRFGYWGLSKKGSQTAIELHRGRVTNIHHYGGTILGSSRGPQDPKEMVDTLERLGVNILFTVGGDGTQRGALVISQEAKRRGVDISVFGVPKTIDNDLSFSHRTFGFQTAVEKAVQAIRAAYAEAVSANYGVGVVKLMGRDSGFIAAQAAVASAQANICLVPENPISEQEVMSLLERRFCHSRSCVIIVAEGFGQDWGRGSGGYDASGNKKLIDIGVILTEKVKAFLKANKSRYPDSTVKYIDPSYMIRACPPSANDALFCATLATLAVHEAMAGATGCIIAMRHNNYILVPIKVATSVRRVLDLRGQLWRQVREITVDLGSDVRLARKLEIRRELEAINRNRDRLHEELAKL
In short: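 PFK 1.25 nM, F6P 0.5 mM, ATP 0.1 mM, MgCl2 5 mM, 0.1 M TEA pH 8.0, Tween20 0.01%, BSA 0.1%; 45 min RT. ADP-Glo two-step detection, luminescence. qHTS titration; curve fitting with curve-class categorization.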

[2] = qHTS profiling for inhibitors of Plasmodium falciparum proliferation (AID 504749); further: potency means the concentration at half of the fitted maximal effect;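 on activity, negative = inhibition: 0% = DMSO vehicle and full inhibition = artemisinin control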; on all read-outs here: nearly all actives have a fitted effect of over 60% in size; details: P. falciparum in erythrocytes, SYBR Green DNA, 72 h; for activity, negative = inhibition: at 28.7 µM (top of the series)
In short: (§1)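 Fluorescence of SYBR Green-bound parasite DNA, read at 485/535 nm, served as the growth measure. Infected erythrocytes were cultured with compound 72 h; artemisinin (0.29 uM) and DMSO wells defined the normalization range.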

[3] = test system: 3D7; assay: as above; details: P. falciparum in erythrocytes, SYBR Green DNA, 72 h; series mostly up to 28.7 µM
In short: as §1

[4] = test system: ATS189; assay: as above; details: P. falciparum in erythrocytes, SYBR Green DNA, 72 h; series mostly up to 28.7 µM
In short: as §1

[5] = test system: ATS95; assay: as above; details: P. falciparum in erythrocytes, SYBR Green DNA, 72 h; series mostly up to 28.7 µM
In short: as §1

[6] = test system: C2A; assay: as above; details: P. falciparum in erythrocytes, SYBR Green DNA, 72 h; series mostly up to 28.7 µM
In short: as §1

[7] = test system: CP185; assay: as above; details: P. falciparum in erythrocytes, SYBR Green DNA, 72 h; series mostly up to 28.7 µM
In short: as §1

[8] = test system: CP191; assay: as above; details: P. falciparum in erythrocytes, SYBR Green DNA, 72 h; series mostly up to 28.7 µM
In short: as §1

[9] = test system: CP217; assay: as above; details: P. falciparum in erythrocytes, SYBR Green DNA, 72 h; series mostly up to 28.7 µM
In short: as §1

[10] = test system: CP238; assay: as above; details: P. falciparum in erythrocytes, SYBR Green DNA, 72 h; series mostly up to 28.7 µM
In short: as §1

[11] = test system: CP250; assay: as above; details: P. falciparum in erythrocytes, SYBR Green DNA, 72 h; series mostly up to 28.7 µM
In short: as §1

[12] = test system: CP252; assay: as above; details: P. falciparum in erythrocytes, SYBR Green DNA, 72 h; series mostly up to 28.7 µM
In short: as §1

[13] = test system: CP256; assay: as above; details: P. falciparum in erythrocytes, SYBR Green DNA, 72 h; series mostly up to 28.7 µM
In short: as §1

[14] = test system: CP262; assay: as above; details: P. falciparum in erythrocytes, SYBR Green DNA, 72 h; series mostly up to 28.7 µM
In short: as §1

[15] = test system: CP265; assay: as above; details: P. falciparum in erythrocytes, SYBR Green DNA, 72 h; series mostly up to 28.7 µM
In short: as §1

[16] = test system: CP286; assay: as above; details: P. falciparum in erythrocytes, SYBR Green DNA, 72 h; series mostly up to 28.7 µM
In short: as §1

[17] = test system: DFO2036; assay: as above; details: P. falciparum in erythrocytes, SYBR Green DNA, 72 h; series mostly up to 28.7 µM
In short: as §1

[18] = test system: Dd2; assay: as above; details: P. falciparum in erythrocytes, SYBR Green DNA, 72 h; series mostly up to 28.7 µM
In short: as §1

[19] = test system: HB3; assay: as above; details: P. falciparum in erythrocytes, SYBR Green DNA, 72 h; series mostly up to 28.7 µM
In short: as §1

[20] = test system: P94_40; assay: as above; details: P. falciparum in erythrocytes, SYBR Green DNA, 72 h; series mostly up to 28.7 µM
In short: as §1

CC(C)C[C@@H](NC(=O)[C@@H](Cc1ccccc1)NC(=O)c1cnccn1)B(O)O
active: Potency ([2]; parasite line A) 79.4 nM | Potency ([2]; parasite line B) 79.4 nM | Potency [3] 112 nM | Potency [4] 112 nM | Potency [5] 112 nM | Potency [6] 112 nM | Potency [7] 112 nM | Potency [8] 100 nM | Potency [9] 112 nM | Potency [10] 89.1 nM | Potency [11] 126 nM | Potency [12] 89.1 nM | Potency [13] 141 nM | Potency [14] 120 nM | Potency [15] 141 nM | Potency [16] 89.1 nM | Potency [17] 112 nM | Potency [18] 112 nM | Potency [19] 79.4 nM | Potency [20] 126 nM
inactive: Potency [1]

CC1(C)SC2C(NC(=O)C(C(=O)O)c3ccccc3)C(=O)N2C1C(=O)O (stereo unspecified)
inactive: Potency [1] | activity, negative = inhibition ([2]; parasite line A) 5.75% | activity, negative = inhibition ([2]; parasite line B) 2.54% | Potency [3] | Potency [4] | Potency [5] | Potency [6] | Potency [7] | Potency [8] | Potency [9] | Potency [10] | Potency [11] | Potency [12] | Potency [13] | Potency [14] | Potency [15] | Potency [16] | Potency [17] | Potency [18] | Potency [19] | Potency [20]

OCCOC[C@H]1O[C@H](OCCO)[C@H](OCCO)[C@@H](OCCO)[C@@H]1OCCO (tested in a mixture with another compound)
inactive: Potency [1] | activity, negative = inhibition ([2]; parasite line A) 3.32% | activity, negative = inhibition ([2]; parasite line B) 1.14% | Potency [3] | Potency [4] | Potency [5] | Potency [6] | Potency [7] | Potency [8] | Potency [9] | Potency [10] | Potency [11] | Potency [12] | Potency [13] | Potency [14] | Potency [15] | Potency [16] | Potency [17] | Potency [18] | Potency [19] | Potency [20]

CCCCN1CC(O)C(O)C(O)C1CO (stereo unspecified)
inactive: Potency [1] | activity, negative = inhibition ([2]; parasite line A) 0.477% | activity, negative = inhibition ([2]; parasite line B) 1.06% | Potency [3] | Potency [4] | Potency [5] | Potency [6] | Potency [7] | Potency [8] | Potency [9] | Potency [10] | Potency [11] | Potency [12] | Potency [13] | Potency [14] | Potency [15] | Potency [16] | Potency [17] | Potency [18] | Potency [19] | Potency [20]

C[C@H]1[C@@H](OC(=O)CCC(=O)O)OC2OC3(C)CC[C@H]4[C@H](C)CC[C@@H]1[C@@]24OO3 (stereo partly specified)
inactive: Potency [1]
active: Potency ([2]; parasite line A) 4 nM | Potency ([2]; parasite line B) 3.5 nM | Potency [3] 5 nM | Potency [4] 2.8 nM | Potency [5] 5 nM | Potency [6] 3.2 nM | Potency [7] 5 nM | Potency [8] 4.5 nM | Potency [9] 7.1 nM | Potency [10] 4.5 nM | Potency [11] 4.5 nM | Potency [12] 5 nM | Potency [13] 7.1 nM | Potency [14] 5.4 nM | Potency [15] 2.5 nM | Potency [16] 10 nM | Potency [17] 3.5 nM | Potency [18] 4.5 nM | Potency [19] 5 nM | Potency [20] 2.2 nM

C[n+]1c2cc(N)ccc2cc2ccc(N)cc21
active: Potency ([2]; parasite line A) 398 nM | Potency ([2]; parasite line B) 1000 nM | Potency [3] 398 nM | Potency [4] 1120 nM | Potency [5] 1120 nM | Potency [6] 1000 nM | Potency [7] 631 nM | Potency [8] 282 nM | Potency [9] 891 nM | Potency [10] 708 nM | Potency [11] 1120 nM | Potency [12] 794 nM | Potency [13] 1000 nM | Potency [14] 1350 nM | Potency [15] 1260 nM | Potency [16] 178 nM | Potency [17] 355 nM | Potency [18] 355 nM | Potency [19] 447 nM | Potency [20] 631 nM
inactive: Potency [1]
